Compound activity deposited in PubChem BioAssay by National Center for Advancing Translational Sciences (NCATS).
A selection: hits, their analogues and other compounds. The true share with any hit is near 19%.
DT40 TDP1 no CPT – qHTS for Inhibitors of human tyrosyl-DNA phosphodiesterase 1 (TDP1): qHTS in cells in absence of CPT. DT40 Tdp1-/- hTDP1 cells, no CPT, ATP luminescence, 48 h. Potency, µM (series often up to 46.2 µM), most hits filed as inhibitors. actives 15% (n = 420,000); further: nearly all actives have a fitted effect of over 55% in size
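DT40 Tdp1-/-;hTDP1 cells, no CPT (DMSO vehicle only), 400 cells/well; compounds pin-transferred; ≥48 hr, 37 °C; CellTiter-Glo 30 min RT dark, luminescence read.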
TDP1 block – qHTS Assay for Inhibitors of Tyrosyl-DNA Phosphodiesterase (TDP1) | recombinant TDP1, AlphaScreen DNA substrate cleavage | Tyrosyl-DNA phosphodiesterase 1 (Homo sapiens), Q9NUW8 | AID 485290, 2010 | Potency, µM (titrated, usually from 130 µM), usual class: inhibitors | actives 0.28% (n = 350,000); further: nearly all actives have a fitted effect of over 40% in size
Target sequence (Q9NUW8 whole entry, looked up): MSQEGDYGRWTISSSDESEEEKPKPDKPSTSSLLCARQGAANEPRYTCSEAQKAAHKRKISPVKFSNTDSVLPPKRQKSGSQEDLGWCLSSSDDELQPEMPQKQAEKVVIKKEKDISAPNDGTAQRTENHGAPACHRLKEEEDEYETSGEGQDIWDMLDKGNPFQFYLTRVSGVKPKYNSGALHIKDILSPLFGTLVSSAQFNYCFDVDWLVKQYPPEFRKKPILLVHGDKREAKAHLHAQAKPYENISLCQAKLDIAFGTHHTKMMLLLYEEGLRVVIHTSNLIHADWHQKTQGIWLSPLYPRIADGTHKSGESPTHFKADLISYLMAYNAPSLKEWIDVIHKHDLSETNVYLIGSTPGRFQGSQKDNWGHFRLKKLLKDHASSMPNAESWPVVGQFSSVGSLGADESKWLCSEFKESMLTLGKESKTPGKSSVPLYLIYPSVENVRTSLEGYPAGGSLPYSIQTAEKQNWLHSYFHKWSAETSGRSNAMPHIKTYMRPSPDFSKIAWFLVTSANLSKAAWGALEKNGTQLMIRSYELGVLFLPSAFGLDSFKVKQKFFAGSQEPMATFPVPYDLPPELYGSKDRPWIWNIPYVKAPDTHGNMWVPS
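Compounds were preincubated with Tdp1 (1 nM final) for 15 min at room temperature before substrate (15 nM final) started a 5 min reaction; beads (10 ug/ml final) were then added for 10 min before AlphaScreen detection.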
HepG2 tox – qHTS for Inhibitors of TGF-b: Cytotox Counterscreen; actives 0.76% (n = 410,000); HepG2 CAGA-GFP viability, ATP luminescence, 18 h; Potency, µM (titrated, usually from 46.1 µM), actives largely listed as cytotoxic
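HepG2 CAGA-GFP cells (1000/well, DMEM with 1% FBS) received compound, then TGF-beta at 500 pg/mL final, and were incubated 18 hours at 37 degrees C. Viability was read by CellTiter-Glo luminescence. Media-only wells were set as complete cell-killing and DMSO as no toxicity.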
TGFb inhibitor – qHTS for Inhibitors of TGF-b; Potency, µM (top dose mostly 46.1 µM), most hits filed as inhibitors; HepG2 CAGA-GFP TGF-b/SMAD3 reporter, GFP fluorescence, 18 h; TGF-beta stimulated, 500 pg/mL final; actives 1.2% (n = 410,000); AID 588855, 2011; further: nearly all actives have a fitted effect of over 65% in size
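Inhibition was scored as loss of TGF-beta-induced (500 pg/mL final, 18 hours, 37 degrees C) GFP in HEPG2 cells carrying a CAGA-GFP reporter, in DMEM with 1% FBS. Well GFP was summed per cell; Activity was normalised to unstimulated and stimulated DMSO wells, then concentration-response fitting.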
IL1B secr inh – qHTS for Inhibitors of Inflammasome Signaling: IL-1-beta AlphaLISA Primary Screen | THP-1 LPS/ATP IL-1B secretion, AlphaLISA, 16 h; hits give low values | activity change, % at 57.5 µM | actives 4.7% (n = 360,000) | AID 743279, 2014; in the data active means activity change below about -50%; inconclusive means mostly about -30% to -49%
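THP-1 cells pretreated 1 hr with compounds (up to 57.5 uM final), then stimulated with LPS (250 ng/mL final) plus ATP (1.25 mM final); secreted IL-1B measured by AlphaLISA after 16 hr, decreased signal indicating inhibition.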
DT40 TDP1 CPT – qHTS for Inhibitors of human tyrosyl-DNA phosphodiesterase 1 (TDP1): qHTS in cells in presence of CPT | Potency, µM (series often up to 46.2 µM), hits mostly inhibitors | chicken DT40 Tdp1-/-;hTDP1 cells + 20 nM CPT, ATP luminescence, 48 h | actives 12% (n = 420,000); further: nearly all actives have a fitted effect of over 55% in size
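Chicken DT40 Tdp1-/- cells complemented with human TDP1, 400 cells/well, exposed to compounds plus 20 nM camptothecin for at least 48 h at 37 C; viability read as ATP content by CellTiter-Glo luminescence.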
Of the large screens only hits and unclear results are named; the others gave an inactive call. Unless noted, the call rests on the fitted dose curve; in most records, active means well fitted curve in the direction sought with a large enough effect; inconclusive means small, poorly fitted or top-dose-only effect, or another doubt; inactive means no such curve, though single readings can be large; an effect the other way counts as inactive or inconclusive.

O=C(NCCCN1CCOCC1)c1ccc(CSc2ccc(Cl)cc2)cc1	DT40 TDP1 no CPT 20.6µM, IL1B secr inh -62.1, DT40 TDP1 CPT 25.9µM
COc1ccc(-c2nc3ccc(Cl)cn3c2Cc2ccsc2)cc1OC	DT40 TDP1 no CPT inconclusive, TGFb inhibitor inconclusive, DT40 TDP1 CPT inconclusive (no result: TDP1 block)
O=C(CSc1nccn1C1CCCC1)Nc1ccccc1	none (no result: TGFb inhibitor, IL1B secr inh)
COc1cccc(N2CCN(CC(=O)Nc3nnc(-c4ccccc4)s3)CC2)c1	DT40 TDP1 no CPT 21µM, DT40 TDP1 CPT 23µM
c1ccc(CCn2nnnc2C(c2cccnc2)N2CCN(c3ccccc3)CC2)cc1 (stereo not drawn)	DT40 TDP1 no CPT 11µM, DT40 TDP1 CPT 13µM
CN(C)CCN(C(=O)c1cccc2ccccc12)c1nc2cc3c(cc2s1)OCO3	DT40 TDP1 no CPT inconclusive, IL1B secr inh -91, DT40 TDP1 CPT inconclusive
Cc1c(NS(=O)(=O)c2ccc(C(C)(C)C)cc2)c(=O)n(-c2ccccc2)n1C	none (no result: TDP1 block, IL1B secr inh)
COc1ccc(NC(=O)C2(C)CCN2Cc2ccc(OC(C)C)cc2)cc1OC (stereo not drawn)	DT40 TDP1 no CPT inconclusive, DT40 TDP1 CPT inconclusive (no result: TDP1 block)
Cc1sc2c3ccsc3ccc2[n+]1C	DT40 TDP1 no CPT 16µM, IL1B secr inh -100, DT40 TDP1 CPT 13µM
Oc1c(Br)cc(Br)cc1/C=N/NC(=S)N[C@H]1CC2C=CC1C2 (stereo partly drawn)	DT40 TDP1 no CPT inconclusive, TGFb inhibitor inconclusive, DT40 TDP1 CPT inconclusive
COc1ccc(OC)c(-c2cc(C(=O)O)c3cc4ccccc4cc3n2)c1	none (no result: TDP1 block)
COc1cc(CNc2ncnc3c2[nH]c2ccc(C)cc23)cc(OC)c1	DT40 TDP1 no CPT 21µM, TGFb inhibitor inconclusive, IL1B secr inh inconclusive, DT40 TDP1 CPT inconclusive
CCn1c(N2CCN(Cc3ccc([N+](=O)[O-])cc3)CC2)nc2ccccc21	DT40 TDP1 no CPT 20.6µM, TGFb inhibitor inconclusive, DT40 TDP1 CPT inconclusive
CC1CCN(C(=O)CSc2nnc(Cc3cccn3C)n2CCc2ccccc2)CC1	DT40 TDP1 no CPT inconclusive, IL1B secr inh inconclusive, DT40 TDP1 CPT 16.4µM
NC(=O)C1CCN(C2CC(=O)N(Cc3ccc(N4CCCC4=O)cc3)C2=O)CC1 (stereo not drawn)	DT40 TDP1 no CPT inconclusive, DT40 TDP1 CPT 26µM
CCOC1(OCC)OC(c2ccccc2)=C(C#N)C(C=Cc2ccccc2)C1(OCC)OCC (stereo not drawn)	DT40 TDP1 no CPT 21µM, DT40 TDP1 CPT inconclusive (no result: TDP1 block)
Cc1ccc(-c2nn(CC(=O)NC3CCCC3)c3c2cnc2ccc(F)cc23)cc1C	DT40 TDP1 no CPT 11.6µM, DT40 TDP1 CPT inconclusive (no result: IL1B secr inh)
CCOc1ccc(N(CC(=O)OC)S(=O)(=O)c2ccc(OC)c(OC)c2)cc1	DT40 TDP1 no CPT inconclusive, DT40 TDP1 CPT inconclusive
CCOC(=O)C1(C)CCN1C(=O)COc1ccc(C(C)(C)C)cc1 (stereo not drawn)	DT40 TDP1 no CPT 21µM, DT40 TDP1 CPT 21µM (no result: TDP1 block)
CCCCNC(=O)C1(C)CCCCN1C(=O)c1oc2ccccc2c1C (stereo not drawn)	DT40 TDP1 no CPT 10µM, DT40 TDP1 CPT 15µM (no result: TDP1 block)
C#CC[N+](C)(C)CCCCCCCCC	DT40 TDP1 no CPT 2.31µM, IL1B secr inh -68.0, DT40 TDP1 CPT 2.31µM
COc1ccc(CN(C)C(=O)C2CCN(C(=O)Nc3ccccc3)CC2)cc1	TGFb inhibitor inconclusive
